Results as given in PubChem BioAssay AID1159580 (chemical genetic matrix, 2015).
About 2,000 (36%) of roughly 5,500 compounds were called active. About 18% were inconclusive and are not listed. Rule as the data show it: active = normalized growth mostly below about 0.91 (no sharp cut-off); inconclusive = no clear call, values can overlap the other calls; inactive = mostly above about 0.92. Some of the results follow.

Assay: chemical genetic growth profiling, strain panel (AID 1159580);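 also: tested at 20 µM; growth read once vehicle control cultures reached saturation at 30 °C; 1 = growth at the plate median or of vehicle wells; lower values mean less growth of the strain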
Details: S. cerevisiae deletion strains, growth OD
[1] = locus YAR019C, strain CDC15, hits give low values
[2] = locus YBL105C, strain PKC1, hits give low values
[3] = locus YBR135W, strain CKS1, hits give low values
[4] = locus YBR136W, strain MEC1, hits give low values
[5] = locus YBR160W, strain CDC28, hits give low values
[6] = locus YDL017W, strain CDC7, hits give low values
[7] = locus YDL028C, strain MPS1, hits give low values
[8] = locus YDL101C, strain DUN1, hits give low values
[9] = locus YDL108W, strain KIN28, hits give low values
[10] = locus YDL132W, strain cdc53, hits give low values
[11] = locus YDL214C, strain PRR2, hits give low values
[12] = locus YDR052C, strain DBF4, hits give low values
[13] = locus YDR054C, strain cdc34, hits give low values
[14] = locus YDR226W, strain ADK1, hits give low values
[15] = locus YDR477W, strain SNF1, hits give low values
[16] = locus YER123W, strain YCK3, hits give low values
[17] = locus YER133W, strain GLC7, hits give low values
[18] = locus YFL009W, strain cdc4, hits give low values
[19] = locus YFL029C, strain CAK1, hits give low values
[20] = locus YFR003C, strain YPI1, hits give low values
[21] = locus YFR019W, strain FAB1, hits give low values
[22] = locus YFR028C, strain CDC14, hits give low values
[23] = locus YGR040W, strain KSS1, hits give low values
[24] = locus YGR052W, strain FMP48, hits give low values
[25] = locus YGR092W, strain DBF2, hits give low values
[26] = locus YHR030C, strain SLT2, hits give low values
[27] = locus YHR079C, strain IRE1, hits give low values
[28] = locus YHR082C, strain KSP1, hits give low values
[29] = locus YHR205W, strain SCH9, hits give low values
[30] = locus YIL147C, strain SLN1, hits give low values
[31] = locus YJL095W, strain BCK1, hits give low values
[32] = locus YJL128C, strain PBS2, hits give low values
[33] = locus YJL157C, strain FAR1, hits give low values
[34] = locus YJR016C, strain ILV3, hits give low values
[35] = locus YJR066W, strain TOR1 (second series), hits give low values
[36] = locus YJR066W, strain TOR1, hits give low values
[37] = locus YKL048C, strain ELM1, hits give low values
[38] = locus YKL067W, strain YNK1, hits give low values
[39] = locus YKL101W, strain HSL1, hits give low values
[40] = locus YKL193C, strain SDS22, hits give low values
[41] = locus YKL203C, strain TOR2, hits give low values
[42] = locus YLR113W, strain HOG1, hits give low values
[43] = locus YLR133W, strain CKI1, hits give low values
[44] = locus YLR403W, strain SFP1, hits give low values
[45] = locus YML070W, strain DAK1, hits give low values
[46] = locus YMR001C, strain CDC5, hits give low values
[47] = locus YMR205C, strain PFK2 (second series), hits give low values
[48] = locus YMR277W, strain FCP1, hits give low values
[49] = locus YNL006W, strain LST8, hits give low values
[50] = locus YNL020C, strain ARK1, hits give low values
[51] = locus YNL161W, strain CBK1, hits give low values
[52] = locus YNL183C, strain NPR1, hits give low values
[53] = locus YNL207W, strain RIO2, hits give low values
[54] = locus YNL222W, strain SSU72, hits give low values
[55] = locus YNL307C, strain MCK1 (second series), hits give low values
[56] = locus YOL078W, strain AVO1, hits give low values
[57] = locus YOL136C, strain PFK27, hits give low values
[58] = locus YOR061W, strain CKA2, hits give low values
[59] = locus YOR119C, strain RIO1, hits give low values
[60] = locus YOR231W, strain MKK1, hits give low values
[61] = locus YOR329C, strain SCD5, hits give low values
[62] = locus YPL031C, strain PHO85, hits give low values
[63] = locus YPL153C, strain RAD53, hits give low values
[64] = locus YPL204W, strain HRR25, hits give low values
[65] = locus YPL209C, strain IPL1, hits give low values
[66] = locus YPL256C, strain CLN2, hits give low values
[67] = locus YPR025C, strain CCL1, hits give low values
[68] = locus YPR106W, strain ISR1, hits give low values
[69] = locus YPR111W, strain DBF20, hits give low values
[70] = strain NNK1, hits give low values
[71] = strain TSCII, hits give low values

Measured: normalized growth

COC(=O)c1ccc(Oc2c(C(F)(F)F)oc3cc(O)ccc3c2=O)cc1
inactive: [1] 0.976 | [2] 0.976 | [3] 0.975 | [4] 0.974 | [5] 0.986 | [6] 0.977 | [7] 0.979 | [8] 0.982 | [9] 0.976 | [10] 0.961 | [11] 0.949 | [12] 0.984 | [13] 0.959 | [14] 0.964 | [15] 0.948 | [16] 0.924 | [17] 0.929 | [18] 0.969 | [19] 0.976 | [20] 0.974 | [21] 0.938 | [22] 0.965 | [23] 0.941 | [24] 0.962 | [25] 0.948 | [26] 0.902 | [27] 0.926 | [28] 1.01 | [29] 0.949 | [30] 0.978 | [31] 0.904 | [32] 0.941 | [33] 0.936 | [34] 0.974 | [35] 0.93 | [36] 1.01 | [37] 0.968 | [38] 0.956 | [39] 0.945 | [40] 0.967 | [41] 1.01 | [42] 0.869 | [43] 0.95 | [44] 0.938 | [45] 0.934 | [46] 0.972 | [47] 0.969 | [48] 0.978 | [49] 0.972 | [50] 0.949 | [51] 0.962 | [52] 1.02 | [53] 0.969 | [54] 0.979 | [55] 0.95 | [56] 0.97 | [57] 0.933 | [58] 0.968 | [59] 1.02 | [60] 0.967 | [61] 0.975 | [62] 0.94 | [63] 0.935 | [64] 0.95 | [65] 0.971 | [66] 0.9 | [67] 0.98 | [68] 0.979 | [69] 0.979 | [70] 0.973 | [71] 0.96

FC(F)(F)c1ccc(C2Sc3ccccc3N=C3c4ccccc4CC32)cc1 (configuration not stated)
inactive: [1] 1.01 | [2] 1.03 | [3] 1.01 | [4] 1 | [5] 1.02 | [6] 1.01 | [7] 0.996 | [8] 1 | [9] 0.994 | [10] 1.02 | [11] 1.02 | [12] 1.01 | [13] 1.02 | [14] 0.996 | [15] 1.03 | [16] 0.96 | [17] 1 | [18] 1.01 | [19] 1 | [20] 1.02 | [21] 0.985 | [22] 1.01 | [23] 1.02 | [24] 1.04 | [25] 0.979 | [26] 0.97 | [27] 1.01 | [28] 1.01 | [29] 0.953 | [30] 1 | [31] 0.985 | [32] 0.973 | [33] 1.02 | [34] 1.02 | [35] 0.999 | [36] 0.993 | [37] 0.984 | [38] 1 | [39] 1.04 | [40] 1.01 | [41] 1.1 | [42] 0.87 | [43] 0.987 | [44] 0.991 | [45] 0.981 | [46] 1.02 | [47] 0.995 | [48] 1.02 | [49] 1 | [50] 1.01 | [51] 1.03 | [52] 0.969 | [53] 1.02 | [54] 1.01 | [55] 0.937 | [56] 0.998 | [57] 0.993 | [58] 0.993 | [59] 1.02 | [60] 1 | [61] 1.03 | [62] 1.06 | [63] 1.03 | [64] 1.01 | [65] 1.02 | [66] 0.951 | [67] 1.02 | [68] 0.996 | [69] 0.985 | [70] 1.01 | [71] 1.02
